Source: PubChem BioAssay AID504339 (National Center for Advancing Translational Sciences (NCATS), 2011)
Out of some 390,000 compounds screened, about 17,000 (4.4%) were called active. A call without a number means that no potency is given here. Another 8% or so got no clear call; they are omitted. This excerpt belongs to a sample that is enriched for actives. A number with no mark means an inactive call. The call rests on the fitted dose curve; in most records, active means well fitted inhibition curve with a large enough effect; inconclusive means small, poorly fitted or top-dose-only effect; inactive means no such curve, though single readings can be large or run the other way.

These compounds were tested against Lysine-specific demethylase 4A (Homo sapiens) (UniProt O75164) (assay: qHTS Assay for Inhibitors of JMJD2A-Tudor Domain). Settings: AlphaScreen JMJD2A-Tudor / H3K4me3 peptide binding; series mostly up to 114 µM.
From the text: JMJD2A is a jumonji-domain-containing lysine demethylase that uses Fe(II) together with 2-OG to effect oxidative demethylation of histones. Methylation is one of many […] modification that affect epigenetic transcription. […] It is proposed that the functions of JmjD2A binding to the histones, is to maintain marks after they are installed and to spread the modifications by […], establishing a self-propagating cycle for rapid methylation over a large area of chromatin. […] Thus, small molecule targeting of the JMJD2A-tudor domain interaction with its target methylhistone mark is expected to enable sophisticated experiments probing the fine regulatory pathways leading to selective demethylation of a given methyllysine locus based on the methylation state of adjacent histone marks. A quantitative high throughput AlphaScreen has been developed to identify small molecule inhibitors based on a protocol published by NCGC and SGC [4].
Although AlphaScreen has significant advantages with its utility in a variety of epigenetic target assays, the primary screening data provided in this deposition should be used with caution due to the prevalence of screening artifacts. The top compound concentration tested was high (>100uM) in this assay, which increases number of actives and potential artifacts. An AlphaScreen counterscreen is highly recommended to be run against any putative actives to eliminate non-specific artifacts. Alternatively, one can use other AlphaScreen assays in PubChem to filter out promiscuous hits.
[1] Lee, J. et al. Distinct binding modes specify the recognition of methylated histone H3K4 and H4K20 by JMJD2A-tudor. Nat Struct Mol Biol. 15(1); 109-11. 2008. PMID: 18084306
[2] Yasgar, et al. Compound Management for Quantitative High-Throughput Screening. JALA. 2008 Apr;13(2):79-89. PMID: 18496600
[3] Inglese, et al. Quantitative high-throughput screening: a titration-based approach that efficiently identifies biological activities in large chemical libraries. Proc Natl Acad Sci. 1;103(31):11473-8. 2006. PMID: 16864780
[4] Quinn et al. A homogeneous method for investigation of methyl-dependent protein-protein interactions in epigenetics. Nucleic Acids Res., 38(2):e11. 2010. PMID: […]
[5] Baell,Holloway. New substructure filters for removal of pan assay interference compounds (PAINS) from screening libraries and for their exclusion in bioassays. J Med Chem. 53(7):2719-40. 2010. PMID: 20131845
NIH Molecular Libraries Probe Production Network [MLPCN]
NIH Chemical Genomics Center [NCGC]
Structural Genomics Consortium (SGC)
To each well of a 1,536w plate, 2ul of JMJD2A-Tudor (final 100nM) and 1ul biotinylated histone peptide methylated at Lys4 [b-H3(1-18)K4me3] (final 50nM) were added in 1x PBS buffer, pH 7.4, containing 0.01% Tween-20, using a nanoliter dispenser. Formation of a protein-peptide complex proceeded at room temperature for 30 min. A Kalypsys pin-tool transferred 23nl of library compound solution in DMSO to each well. Following a 30 min incubation of the protein-peptide complex with compounds at room temperature, a mixture of 40 µg/mL each streptavidin-coated donor and nickel chelate acceptor AlphaScreen beads (final 10 µg/mL) was added in a 1ul dispense for a final volume of 4ul, followed by a brief centrifugation (1000 rpm, 1 min). Plates were incubated protected from the light for 20 min at room temperature. Microplates were then read on an EnVision multilabel plate reader using the 1,536 plate HTS AlphaScreen aperture (excitation time 80 ms, measurement time 240 ms).
Further: nearly all actives have a fitted effect of over 50% in size.
Potency means the concentration at half of the fitted maximal effect.

Chain of Lysine-specific demethylase 4A (Homo sapiens) (O75164 whole entry, looked up, the tested form may be a part): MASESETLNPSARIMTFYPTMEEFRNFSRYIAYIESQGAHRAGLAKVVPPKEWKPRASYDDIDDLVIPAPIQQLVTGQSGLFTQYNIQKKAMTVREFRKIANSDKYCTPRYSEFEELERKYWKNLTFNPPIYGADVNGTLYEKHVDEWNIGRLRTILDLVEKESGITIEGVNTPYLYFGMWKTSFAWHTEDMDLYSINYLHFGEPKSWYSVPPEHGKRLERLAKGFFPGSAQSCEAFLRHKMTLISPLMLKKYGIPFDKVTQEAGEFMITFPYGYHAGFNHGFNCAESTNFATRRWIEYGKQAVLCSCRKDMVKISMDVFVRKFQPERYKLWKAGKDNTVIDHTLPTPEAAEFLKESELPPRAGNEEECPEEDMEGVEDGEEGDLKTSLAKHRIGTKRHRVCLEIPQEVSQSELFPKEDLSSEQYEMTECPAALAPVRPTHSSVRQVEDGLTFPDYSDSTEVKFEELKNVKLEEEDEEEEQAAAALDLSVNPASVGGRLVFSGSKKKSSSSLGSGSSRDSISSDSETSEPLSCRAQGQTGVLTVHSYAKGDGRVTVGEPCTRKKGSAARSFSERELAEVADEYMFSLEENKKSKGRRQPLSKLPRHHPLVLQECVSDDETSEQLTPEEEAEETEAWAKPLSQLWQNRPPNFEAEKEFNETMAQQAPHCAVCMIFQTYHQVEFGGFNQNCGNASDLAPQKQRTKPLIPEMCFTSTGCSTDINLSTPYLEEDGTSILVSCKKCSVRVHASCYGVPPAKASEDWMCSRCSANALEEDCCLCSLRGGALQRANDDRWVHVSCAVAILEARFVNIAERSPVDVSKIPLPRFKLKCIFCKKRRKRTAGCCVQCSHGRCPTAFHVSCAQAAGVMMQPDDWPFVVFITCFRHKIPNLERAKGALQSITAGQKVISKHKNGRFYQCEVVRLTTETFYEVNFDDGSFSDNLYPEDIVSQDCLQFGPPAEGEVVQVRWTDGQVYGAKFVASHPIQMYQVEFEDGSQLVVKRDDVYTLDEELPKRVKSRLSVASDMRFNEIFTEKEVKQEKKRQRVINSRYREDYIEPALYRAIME

SMILES	Potency	activity change, negative = inhibition
Cc1cc2c(cc1S(=O)(=O)CCC(=O)Nc1ccc(OC(F)(F)F)cc1)OCC(=O)N2	inactive	
Cc1c(C)c(C)c(S(=O)(=O)NCCc2ccccn2)c(C)c1C	inactive	
Cc1ccc(SCC(=O)N2CCN(c3ccc(F)cc3)CC2)cc1	inactive	
COc1ccc(-c2nc3c(c(SCC(=O)Nc4ccc(C(=O)O)cc4)n2)Cc2ccccc2O3)cc1	35.5 µM (active)	
CC(C(=O)O)n1cnc2sc3c(c2c1=O)CCCC3 (stereo unspecified)	inactive	
COc1ccccc1CNc1nccn(-c2ccc(F)cc2)c1=O	inactive	
CCOC(=O)c1nnn2c3ccccc3c(=O)n(C)c12	inactive	
COc1cc(OC)cc(C(=O)NCCCn2ccnc2)c1	inactive	
Cc1ccc(Nc2nnc(-c3ccc(C)c(S(=O)(=O)N4CCCCC4)c3)c3ccccc23)cc1	inactive	
CCc1cc2c(cc3c(=O)n(CC(=O)N4CCN(c5cc(Cl)ccc5C)CC4)ncn32)s1	inactive	
CC(C)n1cnc2c(NCc3ccccc3)cc(OCC3CCN(C)CC3)cc21	39.8 µM (active)	
O=C(NCCCc1ccccc1)C(=O)NCC1OCCN1S(=O)(=O)c1ccccc1 (stereo unspecified)	inactive	
COc1cc(NS(=O)(=O)c2cccs2)cc(OC)c1	inactive	
O=c1cc(CO)oc(C(Nc2cccc(C(F)(F)F)c2)c2ccccn2)c1O (stereo unspecified)	56.2 µM (active)	
O=c1[nH]c2cc(Br)ccc2n2cccc12	inactive	
CCOc1ccc(NC(=O)C(=O)NCCc2csc3nc(-c4ccccc4F)nn23)cc1	inactive	
COc1cc(C2c3c(oc4ccccc4c3=O)C(=O)N2c2nc(C)c(C)s2)ccc1O (stereo unspecified)	inactive	
Cc1ccc(NC(=O)CSc2nc3c(c(=O)[nH]2)CN(Cc2ccc4c(c2)OCO4)CC3)cc1C	inactive	
O=C(C1=C(O)C(=O)N(c2ncccn2)C1c1cccs1)c1ccco1 (stereo unspecified)	20 µM (active)	
Cc1cc(C(=O)OCC(=O)Nc2nnc(C(C)C)s2)c2ccccc2n1	inactive	
O=C1C[C@@H](c2ccc3ccccc3c2)N1S(=O)(=O)c1ccccc1[N+](=O)[O-]	inactive	

SMILES	Potency	activity change, negative = inhibition
CCc1c(C)[nH]c(=S)c(C#N)c1C	3.98 µM (active)	
Cc1nn(CC(=O)Nc2ccc3c(c2)OCO3)c(C)c1[N+](=O)[O-]	inactive	
CN(C)c1nccc(NCc2ccccc2)c1C#N	inactive	
COc1ccc(OC)c(Nc2nc3ccccc3n3cnnc23)c1		-5.88% [at 11.4 µM]
COc1cc(OC)c(OC)cc1/C=C/c1nc2cc3ccccc3cc2c(=O)n1-c1ccc(F)c(Cl)c1	inactive	
CCCOc1ccc(NC(=O)CC2C(=O)N(c3ccccc3)C(=O)N2Cc2ccco2)cc1 (stereo unspecified)	inactive	
CCOC(=O)c1ccc(NC(=O)CCn2cnnn2)cc1	inactive	
O=S(=O)(Nc1ccc2nc(-c3cccc(Cl)c3)oc2c1)c1ccccc1	inactive	
CC(=O)N1c2ccccc2CC1C(=O)N1CCN(c2ccc(F)cc2)CC1 (stereo unspecified)	inactive	
Cc1ccc(NC(=O)CSc2nc3c([nH]c4ccccc43)c(=O)n2-c2ccccc2)c(C)c1	inactive	
O=S(=O)(Nc1cccc2cccnc12)c1cccc2cccnc12	inactive	
O=C(O)c1cccc(N=NN2CCCCCC2)c1	inactive	
CSc1nc(-c2ccccc2Cl)nc2c1Cc1c(CO)cnc(C)c1O2	inactive	
CN(C)c1cc(N)c2ccccc2n1 (tested in a mixture with another compound)	2.82 µM (active)	
CC(=O)Nc1nc(N(C)C)nc(N(C)C)n1	inactive	
Cc1cccc(NC(=O)CSc2nc3c([nH]c4ccccc43)c(=O)n2-c2cc(C)cc(C)c2)c1	inactive	
CN(CCOc1ccc(CC2SC(=O)NC2=O)cc1)c1ccccn1 (stereo unspecified)	inactive	
CCOC(=O)c1ccc(CSc2nnc3cc(C)c4ccccc4n23)cc1	inactive	
COc1ccccc1-n1c(-c2cc(-c3ccco3)[nH]n2)n[nH]c1=S	15.8 µM (active)	
CCOC(=O)c1cc(OC(=O)c2ccccc2Cl)n(-c2ccccc2)n1	inactive	
COc1ccc(OCC(=O)NNC(=O)C2CCC2)cc1	inactive	

SMILES	Potency	activity change, negative = inhibition
CC1=C(C(=O)Nc2ccccc2)C(c2ccc(C)cc2)n2nc(SCc3ccccc3C)nc2N1 (stereo unspecified)	inactive	
O=C(CCS(=O)(=O)c1ccccc1)N(Cc1cccnc1)c1nc2c(F)cccc2s1	inactive	
CS(=O)(=O)C1=NN2C(=N)/C(=C\c3ccc(OCCOc4ccccc4)cc3)C(=O)N=C2S1	56.2 µM (active)	
CCN(CC)P(=O)(/C(Cl)=C\Nc1c(C)n(C)n(-c2ccccc2)c1=O)N(CC)CC	15.8 µM (active)	
Cc1nc([N+](=O)[O-])cn1CC(=O)Nc1ccc2c(c1)OCO2	inactive	
CCOC(=O)c1c(C)oc2ccc(N(C(=O)c3ccncc3)S(=O)(=O)c3ccc(CC)cc3)cc12	inactive	
COc1ccc(CNC(=O)c2cc3cccc(OC)c3oc2=O)cc1	inactive	
COc1ccc(-c2ccc(=O)n(CC(=O)Nc3ccc(Br)cc3F)n2)cc1	inactive	
COc1ccc(S(=O)(=O)NCc2cccn2Cc2cccc(C)c2)cc1Cl	inactive	
C=CC1=C(C(=O)O)N2C(=O)[C@@H](NC(=O)/C(=N\OCC(=O)O)c3csc(N)n3)[C@H]2SC1	20 µM (active)	
CCC(C)(C)n1nnnc1C(c1ccc(OC)c(OC)c1)N1CCN(C(=O)c2ccco2)CC1 (stereo unspecified)	79.4 µM (active)	
O=C(C1CCN(Cc2ccc(Cl)cc2)CC1)N1CCN(Cc2ccc3c(c2)OCO3)CC1	2.51 µM (active)	
NC(=O)c1ccc(CN2CCC(Cc3ccccc3)CC2)cc1	inactive	
O=C(Nc1nnc(-c2ccccc2)o1)c1cccc(S(=O)(=O)N2CCOCC2)c1	inactive	
O=C(CSCc1cnn(-c2ccccc2)c1-n1cccc1)NCc1ccccc1Br	inactive	
CCNC(=S)N(CCc1c(C)[nH]c2ccc(C)cc12)Cc1ccco1	63.1 µM (active)	
COc1ccc(-c2nnc(SCC(=O)NC3CCCCC3)o2)cc1OC	inactive	
O=C(CSc1nc(=O)n(Cc2cccnc2)c2c1CCC2)Nc1ccc(F)cc1F	inactive	
CSc1ccc(S(=O)(=O)NCc2ccc(Cl)cc2)cc1	inactive	
